# D1 ag: activates the human D1 dopamine receptor. activation, % at 2 µM. HEK293 T-REx D1 cells, calcium flux, agonist mode. 1% of 360,000 active. AID 504660. P21728; in the data active = activation above about 30%; also: 0% is about no effect
#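 Agonism was scored from calcium flux recorded over 180 s (1 read/s) after pintool compound addition, following a 10-cycle baseline. Cells were inducible force-coupled HEK293 TREx D1, plated overnight at 30 C and loaded with no-wash calcium dye.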
# D1 PAM: potentiators of human D1 dopamine receptor; P21728; potentiation, % at 10 µM; 0.036% of 360,000 active; HEK293 TREx D1 cells, calcium flux, dopamine EC20 potentiation; in the data active = potentiation above about 30%; also: 0% is about no effect
# D1 antag: blocks dopamine activation of the human D1 receptor | HEK293 TREx D1 cells, calcium flux, dopamine EC80; hits give low values | P21728 | activity change, negative = inhibition, % at 10 µM | 3.2% of 360,000 active | AID 504652; in the data active = activity change below about -30%; also: % is scaled to controls: 0 for no effect and ±100 for the full control effect
#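 Cells carrying a force-coupled, tetracycline-inducible human D1 receptor report calcium flux. Each well gets a 10 s baseline, compound with 180 s monitoring, then an EC80 dopamine stimulus with a second 180 s kinetic read.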
# ERG Ets-DNA blk: blocks human ERG Ets domain binding to DNA | P11308 | fluorescence polarization, His-ERG Ets domain / labelled DNA | Potency, µM (titrated, usually from 76.9 µM), without a hit: top-dose FP activity, negative = inhibition, hits mostly inhibitors | 0.028% of 370,000 active; active = well fitted inhibition curve with a large enough effect in the polarisation, with a control signal flat; inconclusive = small, poorly fitted or top-dose-only effect, or effect the other way, or a change in a side signal; inactive = no such curve, though single readings can be large or run the other way; the % refers to the polarisation;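 also: polarization taken with two DNA probes labelled with fluorescein and Texas red; potency is read from the fitted curve at half-maximal effect; % of control where 0% means no effect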
#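 His-tagged ERG Ets domain (1 uM in the protein solution; 300mM KCl, 50mM Tris-HCl, 1mM EDTA, 1mM DTT, pH 7.5) received compound, then a probe mix of 5 nM fluorescein-DNA and 100nM Texas-615-DNA. Fluorescence polarization was read for both dyes.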
# D3 ag: activates the human D3 dopamine receptor; D3R DiscoveRx beta-arrestin cells, luminescence, 90 min; max activation, %; 0.58% of 410,000 active; AID 652048; in the data active = max activation above about 30%; also: 0% is about no effect
# Target sequence (P35462 whole entry, looked up): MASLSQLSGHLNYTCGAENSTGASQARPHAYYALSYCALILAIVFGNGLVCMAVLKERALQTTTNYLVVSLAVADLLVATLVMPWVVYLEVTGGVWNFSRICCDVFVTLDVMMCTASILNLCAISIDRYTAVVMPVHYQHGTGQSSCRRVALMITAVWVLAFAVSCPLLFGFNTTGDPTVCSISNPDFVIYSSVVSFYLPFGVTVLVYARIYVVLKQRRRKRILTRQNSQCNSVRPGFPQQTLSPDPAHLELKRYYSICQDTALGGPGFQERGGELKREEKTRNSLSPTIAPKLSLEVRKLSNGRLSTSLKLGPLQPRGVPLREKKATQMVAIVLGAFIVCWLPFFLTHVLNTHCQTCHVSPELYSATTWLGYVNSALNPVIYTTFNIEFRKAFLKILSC
#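 Agonist-mode cell screen: cells plated at 1500/well and incubated overnight at 37 °C, then exposed to library compounds for 90 min at 37 °C. Detection reagent was added for 30–60 min at room temperature, and luminescence was read.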
# DRD3 antagonist: blocks the human D3 dopamine receptor | P35462 | D3R cells, DiscoveRx beta-arrestin luminescence, antagonist mode; hits give low values | max response, negative = inhibition, % | 2.5% of 360,000 active | AID 652054; in the data active = max response below about -50%; inconclusive = no clear call, values can overlap the other calls; also: % is scaled to controls: 0 for no effect and ±100 for the full control effect
#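 Cells plated overnight at 1500 cells/well, then exposed to library compounds with dopamine controls for 90 minutes at 37 degrees C. DiscoveRx reagent added for 30–60 minutes at room temperature; luminescence read, quantitative HTS format.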
# * = called active by the depositor; ? = inconclusive; · = no result shown; ! = repeats disagree. Rows were chosen to be rich in hits. Some 6.1% of all compounds tested hit in one or more screens of this group.
SMILES,D1 ag,D1 PAM,D1 antag,ERG Ets-DNA blk,D3 ag,DRD3 antagonist
O=C1CC(c2ccccc2)CC(O)=C1C=NCc1ccccc1 (stereo not given),0,-1,-6,·,-11,-14
COc1ccc(S(=O)(=O)N2CCOCC2)cc1C(=O)N1CCCCCC1,2,7,-6,-2%,1,2
Cc1cc2c(cc3c(SCc4cccc(F)c4)nnc(C)n32)o1,1,-4,-5,0%,-2,·
COc1ccc(C(=O)C2CCCN(Cc3ccc(C#CCCO)cc3)C2)c(OC)c1 (stereo not given),9,-4,-2,-9%,-19,-116*
O=C(NCc1cccc(Cl)c1)c1cc2c(s1)-c1ccccc1OC2,4,-8,-50*,-2%,-15,·
Cc1ccc(CN2CCC(c3cc(-c4ccc(Cl)cc4)n[nH]3)CC2)cc1,14,-8,-13,0%,-8,-91*
COc1ccc(CCNC(=O)COC(=O)CSc2ccc([N+](=O)[O-])cc2)cc1OC,6,-9,-45*,-3%,5,0
Cc1cc(OCCN2CCOCC2)nc2ccccc12,4,-4,-7,0%,-5,-12
Fc1ccccc1NC(=S)N/N=C/c1ccccc1Br,-3,1,34,-1%,-20,-79*
O=C(O)c1ccc(Cl)c(NC(=O)C2CCN(S(=O)(=O)c3cccs3)CC2)c1,·,·,·,·,0,?
COc1ccc(N(C(=O)CNC(=O)c2cccs2)C(C(=O)NC2CCCC2)c2cccnc2)cc1 (stereo not given),1,-4,1,5%,4,1
CCC1CCCCN1CCCNC(=O)c1c(C)oc2ncn(CC(C)C)c(=O)c12 (stereo not given),-1,-2,9,-2%,-6,·
CNc1oc(-c2ccc(OCc3ccccc3)cc2)nc1C#N,5,-9,-32*,-4%,18,13
CN(CC(=O)Nc1cccc(F)c1)C(=O)c1cc(-c2ccco2)nc2ccccc12,1,0,6,-1%,-3,13
COc1cc2cc(Oc3ccc4ccc(=O)oc4c3)c(=O)oc2cc1OC(=O)/C=C/c1ccccc1,2,-7,-62*,-4%,-5,6
COc1ccc(-c2cc3ccccc3n2CC(O)CN2CCCCC2)cc1 (stereo not given),15,-7,-15,-1%,-22,-87*
O=[N+]([O-])c1nn(-c2ccc(Cl)cc2)n(O)c1=NCc1ccncc1,5,-5,-42*,7%,5,7
O=C(CN1C(=O)/C(=C/c2c(F)cccc2Cl)Oc2ccccc21)NCc1ccco1,10,-1,-13,·,·,·
CC(c1ccon1)N(C)Cc1cn(C)nc1-c1ccc2c(c1)OCCO2 (stereo not given),2,8,8,-3%,9,19
COc1cccc(NC(=O)CN2C(=O)C3(SCC(=O)N3c3cc(C)cc(C)c3)c3ccccc32)c1 (stereo not given),3,-3,0,-6%,2,·
CN(c1ccc(C(=O)Nc2cccnc2)cc1)S(=O)(=O)c1ccc(Cl)cc1,15,-2,-41*,16%,3,-7
Oc1ccc(Nc2ccnc3cc(Cl)ccc23)cc1,4,-3,31,-5%,-9,-25
COC1=CC(=O)c2ccccc2C1=O,·,·,·,4%,-38,-71*
COc1ccc(OC)c(C(=O)COC(=O)c2cccnc2SC)c1,4,6,-3,4%,1,6
Cc1cccc(NC(=S)NC2CCN(Cc3ccccc3)CC2)c1C,7,-2,-8,-12%,-1,-53*
SMILES,D1 ag,D1 PAM,D1 antag,ERG Ets-DNA blk,D3 ag,DRD3 antagonist
CS(=O)(=O)c1nc(-c2cccs2)cc(C(F)(F)F)n1,0,-2,7,·,·,·
COc1ccc(C2N3CC4(C)CN2CC(C)(C3)C4)cc1OC (stereo not given),2,4,-36*,7%,1,8
Cc1ccc(CNC(=O)c2ccc(N3CCc4ccccc43)c([N+](=O)[O-])c2)cc1,1,-2,-10,-3%,-25,?
CNC(=S)N(CCc1c(C)[nH]c2ccc(C)cc12)Cc1cccnc1,0,-7,-4,-6%,-2,-25
N#C/C(=C/c1ccc(N2CCCCC2)o1)C(=O)Nc1ccc2ccccc2c1,313*,-8,-38*,?,6,-15
N#Cc1ccc(C23CC4CC(CC(C4)C2)C3)[nH]c1=O,1,-2,10,-8%,1,2
CCOc1ccc(N=Nc2c(=O)[nH]n3c(=O)cc(C)[nH]c23)cc1,1,-1,-3,0%,-14,-16
COc1ccccc1C(=O)NC(CCSC)C(=O)NCC(c1cccs1)N(C)C (stereo not given),3,9,2,14%,-9,6
CCc1c(C)nc2ncnn2c1NC1CCCc2ccccc21 (stereo not given),2,2,2,-4%,6,-6
O=C(CN1CCOCC1)Nc1nc2ccc([N+](=O)[O-])cc2s1,5,-4,-24,9%,-22,-85*
CCCCN1C(=O)/C(=C/C=C2\N(C)c3ccccc3C2(C)C)SC1=S,67*,0,-14,·,·,·
CC(=O)Nc1ccc(S[C@@H](CCN2CC[C@H](O)CCC2=O)c2ccccc2)cc1,0,-4,·,0%,15,21
C=C1C(=O)OC2C=C(CO)C3OC3C3OC3(C)CC(OC(=O)/C(=C/C)COC(C)=O)C12 (stereo not given),·,·,·,-14%,-15,-81*
CC(Nc1c([N+](=O)[O-])c(=O)oc2ccccc12)c1ccccc1 (stereo not given),5,-12,9,-8%,-6,15
C=CC(=O)NCC1OCCc2ccccc21 (stereo not given),1,1,4,14%,-5,-2
O=Cc1c(NCc2ccc(F)cc2)c2ccccc2[nH]c1=O,4,-9,-36*,-14%,-12,-10
O=C(CN1CCN(c2ccccn2)CC1)Nc1ccc(OC(F)(F)F)cc1,2,-4,15,1%,19,17
CCN(CC)S(=O)(=O)c1ccc(C)c(NC(=O)CN(C)C)c1,2,-7,11,10%,-10,-15
Cc1cc(Cl)c(S(=O)(=O)N/N=C/c2ccc3c(c2)OCO3)c(Cl)c1,3,-6,0,-1%,-15,?

# Screening results: PubChem BioAssay, National Center for Advancing Translational Sciences (NCATS)
